Source: PubChem BioAssay AID1845226 (National Center for Advancing Translational Sciences (NCATS), 2023)
Records with an inconclusive call do not appear. Active and inactive are the calls of the source. Calls come from the whole dose curve; as a rule, active = well fitted inhibition curve with a large enough effect; inconclusive = small, poorly fitted or top-dose-only effect; inactive = no such curve, though single readings can be large or run the other way.

Assay: Confirmatory fluorescence-based thiol-reactive (MSTI) qHTS assay for identification of artifact compounds
Conditions: MSTI thiol-reactivity probe, 1 h; series mostly up to 39.2 µM; activity change, negative = inhibition: at the top concentration
Excerpt: PI: Alexander Tropsha Ph.D. UNC Eshelman School of Pharmacy University of North Carolina, Chapel Hill, North Carolina Hits from high-throughput screening (HTS) of chemical libraries are often false positives due to their interference with the assay detection technology. In response to this problem, we generated the largest publicly available library of chemical liabilities and developed a free webtool to predict HTS artifacts, both of which are described herein. More specifically, we generated, curated, and integrated HTS datasets for thiol reactivity, redox activity, and luciferase (firefly and nano) activity. Using these curated datasets, we developed and validated several Quantitative Structure-Interference Relationship (QSIR) models to predict nuisance behavior. […] These models were employed for virtual profiling of the National Center for Advancing Translational Science's (NCATS) in-house library, and 256 compounds for each assay were selected for the experimental validation of nuisance behavior. The BA for these external predictions ranged from 58 to 78% for compounds within the applicability domains of the models. […] The models developed in this study, along with aggregation models previously developed by our group (SCAM Detective) were implemented in "Liability Predictor," an online tool which may be used as part of chemical library design or for triaging HTS hits. Both the models and the curated datasets are publicly available at https://liability.mml.unc.edu/.
PROTOCOL TABLE SEQUENCE No. (e.g., 1, 2, 3, etc.); PARAMETER (e.g., Cells, Incubation, Reagent, etc.); VALUE; DESCRIPTION. 1; Reagent; 4 uL; […]. 2; Compounds and control; 16 nL; Kalypsis pin tool (Wako USA) equipped with a 1536-well pin head. 3; Incubation; 1 hour. 4; Detection; Fluorescence, ViewLux microplate reader, 525 nm excitation, 598 nm emission. NOTES (numbers refer to Sequence numbers above) 1. Assays determining (E)-2-(4-mercaptostyryl)-1,3,3-trimethyl-3H-indol-1-ium (MSTI) reactivity were performed as previously described in the literature with modifications for the quick identification of compounds reacting with thiol. In brief, 4 uL of MSTI or positive control Acetyl-MSTI (final concentrations of 4 uM and 4 uM, respectively) in assay buffer (2% DMSO in 1X PBS pH 7.4) was dispensed into all wells of a 1536-well assay plate (solid-bottom black plate; Greiner Bio One, Monroe, NC). 2. A Wako Pin-tool (Wako Automation, Richmond, VA) was used to transfer 16 nL of compounds (consisting of 7-plates in qHTS format, final concentration range 18.3 nM to 114 uM) or control MLS001163887 (final concentration range 1.22 nM to 40 uM). 3. Plates were centrifuged (121xg, 15 seconds) and incubated for 1 hour at room temperature protected from light. 4. Samples were read for fluorescence (Ex/Em = 525(20)/598(25) nm) on a ViewLux CCD imager (PerkinElmer). Data were normalized to Acetyl-MSTI (0% activity) and MSTI (100% activity) and the resulting percent inhibition data were fitted to a 4-parameter Hill equation using NCATS in-house software.

Structure (SMILES) | activity change, negative = inhibition
COc1ccc2[nH]cc(CCNCc3ccc(Br)cc3)c2c1 | -9.28% (inactive)
CC1CCCC(O)CCCCCc2cc(O)cc(O)c2C(=O)O1 (configuration not stated) | 108% [at 78.4 µM] (inactive)
COc1ccc2c3c1O[C@H]1[C@@H](O)C=C[C@H]4[C@@H](C2)NCC[C@@]341 | 31.7% [at 88 µM] (inactive)
c1ccc2sc(SNC3CCCCC3)nc2c1 | 25.4% (inactive)
O=c1ccc2cc(O[C@@H]3O[C@H](CO)[C@H](O)[C@H](O)[C@H]3O)c(O)cc2o1 | 5.87% (inactive)
CC[C@H]1[C@@H]2C[C@H]3[C@@H]4N(C)c5ccccc5[C@]45C[C@@H](C2[C@H]5O)N3[C@@H]1O (some centres not stated) | -8.38% [at 13.1 µM] (inactive)
C[C@H]1CCCC(=O)CCC/C=C/c2cc(O)cc(O)c2C(=O)O1 | 90.4% (inactive)
